Results filed as inconclusive are left out. The source made the active and inactive calls. Calls come from the whole dose curve; as a rule, active = well fitted curve in the direction sought with a large enough effect; inconclusive = small, poorly fitted or top-dose-only effect, or another doubt; inactive = no such curve, though single readings can be large; an effect the other way counts as inactive or inconclusive.
Experiments:
[1] = system: CRL-7250; experiment: Cytotoxic Profiling of Annotated Libraries Using Quantitative High-Throughput Screening (AID 1296008); details: Five cell lines viability, CellTiter-Glo ATP luminescence, 48-72 h; max response: active compounds read low; note: nearly all actives have a fitted effect of over 60% in size; for max response: % is set by controls: 0 for no effect and ±100 for the full control effect
Summary of the method: (§1)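 Cells exposed to compounds for 48 or 72 hr at 37 degrees Celsius. Viability read as ATP-coupled luminescence with CellTiter-Glo after 10 min at room temperature.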

[2] = system: HEK293; experiment: as above; details: Five cell lines viability, CellTiter-Glo ATP luminescence, 48-72 h; max response: active compounds read low
Summary of the method: as §1

[3] = system: HaCat; experiment: as above; details: Five cell lines viability, CellTiter-Glo ATP luminescence, 48-72 h; max response: active compounds read low
Summary of the method: as §1

[4] = system: KB-3-1; experiment: as above; details: Five cell lines viability, CellTiter-Glo ATP luminescence, 48-72 h; max response: active compounds read low
Summary of the method: as §1

[5] = system: NIH3T3; experiment: as above; details: Five cell lines viability, CellTiter-Glo ATP luminescence, 48-72 h; max response: active compounds read low
Summary of the method: as §1

[6] = system: HEK293T; experiment: qHTS assay to identify novel small-molecules to repurpose for Merkel cell carcinoma treatment (AID 1296009); details: MCC and control cell lines, CellTiter-Glo viability, 72 h; series mostly up to 44.8 µM; note: nearly all actives have a fitted effect of over 60% in size
Summary of the method: (§2)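 CellTiter-Glo luminescence after 72 hr compound exposure at 37 degree celsius gave cell viability. Libraries NPC and MIPE were run as 8- and 11-point dose responses; RLUs normalized to DMSO (negative) and no-cell (cytotoxicity) controls.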

[7] = system: NIH3T3; experiment: as above; details: MCC and control cell lines, CellTiter-Glo viability, 72 h; at 44.8 µM (top of the series) unless noted
Summary of the method: as §2

[8] = system: C33A; experiment: Primary qHTS to identify gynecologic anti-cancer compounds using libraries of approved drugs and bioactive compounds (AID 1345084); details: Gynecologic cancer cell panel viability, ATPlite luminescence, 48 h; series mostly up to 57.5 µM; note: % is set by controls: 0 for no effect and ±100 for the full control effect; nearly all actives have a fitted effect of over 55% in size
Summary of the method: (§3)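 Measured: luminescence after ATPlite addition (15 min, RT). Exposure: 48 h, 37 C, 5% CO2.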

[9] = system: CASKI; experiment: as above; details: Gynecologic cancer cell panel viability, ATPlite luminescence, 48 h; series mostly up to 57.5 µM
Summary of the method: as §3

[10] = system: Es-2; experiment: as above; details: Gynecologic cancer cell panel viability, ATPlite luminescence, 48 h; series mostly up to 57.5 µM
Summary of the method: as §3

[11] = system: HeLa; experiment: as above; details: Gynecologic cancer cell panel viability, ATPlite luminescence, 48 h; series mostly up to 57.5 µM
Summary of the method: as §3

[12] = system: CAOV3; experiment: as above; details: Gynecologic cancer cell panel viability, ATPlite luminescence, 48 h; series mostly up to 57.5 µM
Summary of the method: as §3

C=CC(C)(O)CC/C=C(\C)C(=O)OCC1OC(OC2CCC3(C)C(CCC4(C)C3CC=C3C5CC(C)(C)C(O)CC5(C(=O)O)CCC34C)C2(C)C)C(O)C(OC2OC(CO)C(O)C(OC3OC(CO)C(O)C(OC4OC(COC5OC(CO)C(O)C(O)C5O)C(O)C(O)C4O)C3O)C2O)C1O (centres undefined)
inactive: max response [1] -1.92% | outcome [2] | max response [3] 2.14% | outcome [4] | outcome [5] | outcome [6] inactive [at 9.27 µM] | outcome [7] inactive [at 9.27 µM] | activity change, negative = cytotoxicity [8] 4.36% [at 6.55 µM] | activity change, negative = cytotoxicity [9] 11.9% [at 6.55 µM] | activity change, negative = cytotoxicity [10] 0.769% [at 6.55 µM] | activity change, negative = cytotoxicity [11] 3.26% [at 6.55 µM]

C=CC1(C)CC2=CCC3C(C)(C(=O)O)CCCC3(C)C2CC1OC(C)=O (centres undefined)
inactive: outcome [1] | outcome [2] | max response [3] -6.85% | max response [4] 0.0592% | outcome [5] | Potency [6] | outcome [7] | Potency [8] | Potency [9] | Potency [10] | Potency [11]

CC1CCC2C(C(=O)O)=CC3CC(C)(C)CC132 (centres undefined)
inactive: max response [1] 3.63% | outcome [2] | max response [3] -7.87% | max response [4] 3% | outcome [5] | Potency [6] | outcome [7] | Potency [8] | Potency [12] | Potency [9] | Potency [10] | Potency [11]

CC(=O)N[C@H]1[C@H](O[C@H]2CC[C@@]3(C)C(CC[C@]4(C)C3CC=C3C5CC(C)(C)CC[C@]5(C(=O)O)[C@H](O[C@@H]5O[C@H](CO)[C@@H](O)[C@H](O)[C@H]5O)C[C@]34C)C2(C)C)O[C@H](CO[C@@H]2OC[C@H](O)[C@H](O)[C@H]2O[C@@H]2OC[C@@H](O)[C@H](O)[C@H]2O)[C@@H](O)[C@@H]1O (some centres undefined)
inactive: outcome [1] | outcome [2] | max response [3] -15.2% | max response [4] 2.21% | max response [5] -4.54% | outcome [6] inactive [at 9.27 µM] | activity change, negative = cytotoxicity [8] -4.04% [at 11.6 µM] | activity change, negative = cytotoxicity [12] 4.01% [at 11.6 µM] | activity change, negative = cytotoxicity [9] -4.68% [at 11.6 µM] | activity change, negative = cytotoxicity [10] -1.11% [at 11.6 µM] | activity change, negative = cytotoxicity [11] 15.9% [at 11.6 µM]

C=C1C(=O)O[C@H]2[C@H]1[C@@H](OC(=O)C(C)CO)C[C@@]1(C)[C@H](O)CCC(=O)[C@H]21 (some centres undefined)
inactive: max response [1] -10.3% | outcome [2] | max response [3] -8.77% | outcome [4] | max response [5] -0.0339% | Potency [6] | Potency [8] | Potency [12] | Potency [9] | Potency [10] | Potency [11]

CC1=C(CC(=O)O)c2cc(F)ccc2C1=Cc1ccc(S(C)(=O)=O)cc1
inactive: outcome [1] | outcome [2] | max response [3] -6.44% | outcome [4] | max response [5] 4% | Potency [6] | Potency [8] | Potency [12] | Potency [9] | Potency [10] | Potency [11]

CC1NC(=O)C(Cc2c[nH]c3ccccc23)NC1=O (centres undefined)
inactive: max response [1] 2.89% | outcome [2] | max response [3] 2.4% | max response [4] 6.79% | max response [5] 2.54% | Potency [6] | Potency [8] | Potency [12] | Potency [9] | Potency [10] | Potency [11]

CC(=O)OC1C(O)CC(O[C@@H]2O[C@H](CO)[C@@H](O)[C@H](O)[C@H]2O)C2CCC3C(=O)OC(c4ccoc4)CC3(C)C21 (some centres undefined)
inactive: max response [1] -4.25% | outcome [2] | max response [3] -6.02% | max response [4] 0.494% | outcome [5] | Potency [6] | Potency [8] | Potency [12] | Potency [9] | Potency [10] | Potency [11]

CCNC(=O)[C@H]1O[C@H](n2cnc3c(NCC(c4ccccc4)c4ccccc4)nc(C(=O)NCCNC(=O)NC4CCN(c5ccccn5)CC4)nc32)[C@H](O)[C@@H]1O
inactive: max response [1] -2.5% | outcome [2] | max response [3] -11.9% | max response [4] 2.94% | max response [5] 1.64% | Potency [6] | Potency [8] | Potency [12] | Potency [9] | Potency [10] | Potency [11]

O=C(OCC12OC1C=CC(OC(=O)c1ccccc1)C2O)c1ccccc1 (centres undefined)
inactive: max response [1] 4.27% | outcome [2] | max response [3] 0.27% | max response [4] 9.03% | max response [5] -13.1% | Potency [6] | Potency [8] | Potency [12] | Potency [9] | Potency [10] | Potency [11]

C=C1CCC2C(C)(COC3OC(COC(=O)CC(=O)O)C(O)C(O)C3O)CCCC2(C)C1CCC1=CCOC1=O (centres undefined)
inactive: outcome [1] | outcome [2] | max response [3] -2.95% | outcome [4] | outcome [5] | Potency [6] | outcome [7] inactive [at 17.4 µM] | Potency [8] | Potency [12] | Potency [9] | Potency [10] | Potency [11]

C[C@@H]1O[C@@H](O[C@H]2[C@H](O[C@H]3[C@H](O[C@H]4CC[C@@]5(CO)C(CC[C@]6(C)C5CC=C5C7CC(C)(C)C[C@@H](O)[C@]7(C)CC[C@]56C)C4(C)C)O[C@H](C(=O)O)[C@@H](O)[C@@H]3O)OC[C@@H](O)[C@@H]2O)[C@H](O)[C@H](O)[C@H]1O (some centres undefined)
inactive: outcome [1] | outcome [2] | max response [3] 4.17% | max response [4] 5.01% | max response [5] -0.118% | outcome [6] inactive [at 9.27 µM] | activity change, negative = cytotoxicity [8] -1.54% [at 11.6 µM] | activity change, negative = cytotoxicity [12] 7.01% [at 11.6 µM] | activity change, negative = cytotoxicity [9] 6.9% [at 11.6 µM] | activity change, negative = cytotoxicity [10] -4.17% [at 11.6 µM] | activity change, negative = cytotoxicity [11] -12.2% [at 11.6 µM]

Source: PubChem BioAssay (NCATS)
